{"source": "PubChem BioAssay (NCATS)", "note": "Non-standard residues stand in square brackets, D forms with d. Residues, ends and D or L forms follow the SMILES beside them. *: point of attachment. Nva = CCC[C@H](N)C(=O)O; Cbz = O=C(OCc1ccccc1)*"}
{"assay": "qHTS profiling of the MIPE4 collection as inhibitors of Plasmodium falciparum (DD2) proliferation (AID 743345)", "details": "P. falciparum Dd2 in erythrocytes, SYBR Green DNA, 72 h; at 28.5 µM (top of the series) unless noted", "text": "Plasmodium falciparum is a virulent malarial parasite that kills 1-2 million people worldwide each year. Transmitted by mosquitoes, the sporozoite form of the parasite enters the blood stream to infect hepatocytes, where they become merozoites that infect red blood cells (erythrocytes). Within erythrocytes, merozoites begin a […] cycle of growth and division, after which the parasite is released to infect new red blood cells. Gametocytes, which form within erythrocytes as well, circulate in the bloodstream and are ingested by the mosquito, thereby completing the life cycle. To profile malarial isolates for differential chemical responses and to identify inhibitors of malarial growth, an assay that measures P. falciparum growth and replication within erythrocytes was employed. This assay uses a DNA binding fluorescent dye (SYBR Green) to detect parasite DNA following cell lysis. Because mature erythrocytes lack DNA, only Plasmodium-derived DNA is detected.\nThe SYBR Green viability assay was adapted from a method described previously (Plouffe et al., 2008). For screening 3 ul culture medium was dispensed into 1536 well black clear bottom plates (Aurora Biotechnologies) using a Multidrop Combi (Thermo Fisher Scientific Inc.), 23 nL compounds in DMSO were added by a pin tool (Kalypsys), and 5 ul of erythrocytes infected with P. falciparum (0.3% parasitemia, 2.5% hematocrit final concentration) were added. The plates were incubated at 37 C in a humidified incubator in 5% CO2 for 72 h, and 2 ul lysis buffer (20 mM Tris HCl, 10 mM EDTA, 0.16% saponin, 1.6% triton X, 10X SYBR Green I supplied as 10,000X […] by Invitrogen) was added to each well. The plates were mixed for 25 sec with gentle shaking and incubated overnight at room temperature in the dark. The following morning, fluorescence intensity at 485(14) nm excitation and 535(25) nm emission wavelengths was measured on an EnVision (Perkin Elmer) plate reader. Plate reads were normalized relative to the control inhibitor (0.29 uM artemisinin) and vehicle (DMSO) wells present on each plate and then corrected by an algorithm using vehicle-only control plates at the beginning and end of the compound plate stack."}
{"smiles": "CCN(CC)CCNC(=O)c1c(C)[nH]c(C=C2C(=O)Nc3ccc(F)cc32)c1C", "parasite growth remaining, % of DMSO control (lower = more inhibition)": "7.72% [at 57.5 µM]"}
{"smiles": "C=CC(=O)Nc1ccc2ncnc(Nc3ccc(OCc4cccc(F)c4)c(Cl)c3)c2c1", "parasite growth remaining, % of DMSO control (lower = more inhibition)": "19.9%"}
{"smiles": "COc1cc(C[C@@H](CO)[C@H](CO)Cc2ccc(O)c(OC)c2)ccc1O", "parasite growth remaining, % of DMSO control (lower = more inhibition)": "100%"}
{"smiles": "CC(C=CC(=O)NO)=C[C@@H](C)C(=O)c1ccc(N(C)C)cc1", "parasite growth remaining, % of DMSO control (lower = more inhibition)": "7.38%"}
{"smiles": "O=C1NCCc2[nH]c(-c3ccncc3)cc21", "parasite growth remaining, % of DMSO control (lower = more inhibition)": "39%"}
{"smiles": "COc1cc2c(cc1OC)[C@@H]1C(=O)c3ccc4c(c3O[C@@H]1CO2)C=CC(C)(C)O4", "parasite growth remaining, % of DMSO control (lower = more inhibition)": "91.2%"}
{"smiles": "COc1ccc(C[C@@H](C)[C@@H](C)Cc2ccc(OC)c(OC)c2)cc1OC", "parasite growth remaining, % of DMSO control (lower = more inhibition)": "87.5%"}
{"smiles": "CCCNS(=O)(=O)Nc1ncnc(OCCOc2ncc(Br)cn2)c1-c1ccc(Br)cc1", "parasite growth remaining, % of DMSO control (lower = more inhibition)": "99.9%"}
{"smiles": "COC1=C2C[C@@H](C)C[C@H](OC)[C@@H](O)[C@@H](C)C=C(C)[C@H](OC(N)=O)[C@@H](OC)C=CC=C(C)C(=O)NC(=CC1=O)C2=O", "parasite growth remaining, % of DMSO control (lower = more inhibition)": "5.64%"}
{"smiles": "NC(=NCCCCCCN=C(N)N=C(N)Nc1ccc(Cl)cc1)N=C(N)Nc1ccc(Cl)cc1", "parasite growth remaining, % of DMSO control (lower = more inhibition)": "6.46%"}
{"smiles": "CC(C)(C)[C@H](NC(=O)c1ccc(N)c(Cl)c1)C(=O)N1CCC[C@@H]1C(=O)N[C@H](C#N)CC(=O)O", "parasite growth remaining, % of DMSO control (lower = more inhibition)": "110% [at 3.19 µM]"}
{"smiles": "CC(C)(O)[C@H]1CC[C@@](C)([C@H]2[C@@H](O)C[C@@]3(C)[C@@H]4C[C@H](O[C@@H]5O[C@H](CO)[C@@H](O)[C@H](O)[C@@H]5O)[C@H]5C(C)(C)[C@@H](O[C@@H]6OC[C@@H](O)[C@H](O)[C@@H]6O)CC[C@@]56C[C@@]46CC[C@]23C)O1", "parasite growth remaining, % of DMSO control (lower = more inhibition)": "135%"}
{"smiles": "CC(C(C)N1CC(=O)NC(=O)C1)N1CC(=O)NC(=O)C1", "note": "(stereo not given)", "parasite growth remaining, % of DMSO control (lower = more inhibition)": "80.3%"}
{"smiles": "Cn1cc(C[C@@H](N)C(=O)O)c2ccccc21", "parasite growth remaining, % of DMSO control (lower = more inhibition)": "82.7% [at 9.64 µM]"}
{"smiles": "COc1cc(C(=O)NC2CCN(C)CC2)ccc1Nc1ncc2c(n1)N(C1CCCC1)CCC(=O)N2C(C)C", "parasite growth remaining, % of DMSO control (lower = more inhibition)": "7.51%"}
{"smiles": "CC(=O)[C@]1(O)Cc2c(O)c3c(c(O)c2[C@@H](O[C@H]2C[C@H](N)[C@@H](O)[C@H](C)O2)C1)C(=O)c1ccccc1C3=O", "parasite growth remaining, % of DMSO control (lower = more inhibition)": "46.3%"}
{"smiles": "OCC(O)C(O)C(O)CO", "note": "(stereo not given)", "parasite growth remaining, % of DMSO control (lower = more inhibition)": "105%"}
{"smiles": "CCC[C@@H](C=O)NC(=O)[C@H](CC(C)C)NC(=O)[C@H](CC(C)C)NC(=O)OCc1ccccc1", "note": "(Cbz-Leu-Leu-[Nva]-aldehyde)", "parasite growth remaining, % of DMSO control (lower = more inhibition)": "6.49%"}
{"smiles": "CCCCOc1ccc(C(=O)Nc2ccc(F)cc2F)cc1", "parasite growth remaining, % of DMSO control (lower = more inhibition)": "95.7%"}
{"smiles": "CN(C)c1ccc2cc(C(=O)N[C@@H](CCCN=C(N)CCl)C(=O)NCc3ccccc3)ccc2c1", "parasite growth remaining, % of DMSO control (lower = more inhibition)": "8.25%"}
{"smiles": "CC(C)C[C@H](NC(=O)CNC(=O)c1cc(Cl)ccc1Cl)B1OC(=O)CC(CC(=O)O)(C(=O)O)O1", "note": "(stereo not given in full)", "parasite growth remaining, % of DMSO control (lower = more inhibition)": "7.15%"}
{"smiles": "CO[C@@H]1[C@@H](O)[C@H](O)[C@@H](n2c3c(Cl)cccc3c3c4c(c5c6cccc(Cl)c6[nH]c5c32)C(=O)NC4=O)O[C@@H]1CO", "parasite growth remaining, % of DMSO control (lower = more inhibition)": "7.89%"}
{"smiles": "Oc1cc2c(cc1O)C1c3ccc(O)c(O)c3OCC1(O)C2", "note": "(stereo not given)", "parasite growth remaining, % of DMSO control (lower = more inhibition)": "106%"}
{"smiles": "Cc1noc(-c2ccc(CSCCC(=O)O)cc2)c1NC(=O)OC(C)c1ccccc1Cl", "note": "(stereo not given)", "parasite growth remaining, % of DMSO control (lower = more inhibition)": "96%"}
{"smiles": "NC[C@H]1O[C@H](O[C@H]2[C@@H](O)[C@@H](O[C@H]3O[C@H](CO)[C@@H](O)[C@H](N)[C@@H]3O)[C@H](N)C[C@@H]2N)[C@H](N)C[C@H]1O", "parasite growth remaining, % of DMSO control (lower = more inhibition)": "92.9%"}
{"smiles": "CC(C)Oc1ccc(C(=O)N[C@H](CNC(=O)CN(C)C)Cc2ccc(-c3cn4cccc([C@H](C)O)c4n3)cc2)cc1Cl", "parasite growth remaining, % of DMSO control (lower = more inhibition)": "8.81%"}
{"smiles": "COC(=O)[C@@H]1[C@H]2C[C@@H]3c4[nH]c5ccccc5c4CCN3C[C@@H]2CC[C@@H]1O", "parasite growth remaining, % of DMSO control (lower = more inhibition)": "93.2%"}
{"smiles": "CC(C)C[C@H](NC(=O)[C@@H](NC(=O)c1cccc(-c2ccccc2)n1)[C@@H](C)O)B(O)O", "parasite growth remaining, % of DMSO control (lower = more inhibition)": "8.79%"}
{"smiles": "C=CC(=O)Nc1cc(NC(=O)c2ccc(C)c(NC(=O)c3ccno3)c2)cc(C(F)(F)F)c1", "parasite growth remaining, % of DMSO control (lower = more inhibition)": "52.8%"}
{"smiles": "C[C@]12CC[C@@H]3c4ccc(O)cc4CC[C@H]3[C@H]1CC[C@H]2O", "parasite growth remaining, % of DMSO control (lower = more inhibition)": "93.3%"}
{"smiles": "C[C@H](NCc1ccc(OCc2cccc(F)c2)cc1)C(N)=O", "parasite growth remaining, % of DMSO control (lower = more inhibition)": "6.14%"}
{"smiles": "Nc1ccc(C(=O)Nc2cccc(-c3nc(N4CCOCC4)c4oc5ncccc5c4n3)c2)cn1", "parasite growth remaining, % of DMSO control (lower = more inhibition)": "6.97%"}
{"smiles": "COc1cc(OC)c(NC(=O)Nc2cc(C)on2)cc1Cl", "parasite growth remaining, % of DMSO control (lower = more inhibition)": "100%"}
{"smiles": "CC(=O)O[C@H]1C[C@@H]2CC[C@H]3[C@H]4C[C@H]([N+]5(C)CCCCC5)[C@@H](OC(C)=O)[C@@]4(C)CC[C@@H]3[C@@]2(C)C[C@H]1N1CCCCC1", "parasite growth remaining, % of DMSO control (lower = more inhibition)": "64%"}
{"smiles": "C[C@H]1O[C@H](O[C@H]2[C@H](O)[C@@H](O)[C@@H](O[C@H]3[C@H](O)[C@@H](O)C(O)O[C@H]3CO)O[C@H]2CO)[C@H](O)[C@@H](O)[C@H]1N[C@H]1C=C(CO)[C@@H](O)[C@H](O)[C@@H]1O", "note": "(stereo not given in full)", "parasite growth remaining, % of DMSO control (lower = more inhibition)": "127%"}
{"smiles": "O=C(C=CC#Cc1cccc(NS(=O)(=O)c2ccccc2)c1)NO", "parasite growth remaining, % of DMSO control (lower = more inhibition)": "7.17%"}
{"smiles": "COc1cc2c(Nc3ccc(Cl)c(Cl)c3F)ncnc2cc1OCC1C[C@@H]2CN(C)C[C@H]2C1", "parasite growth remaining, % of DMSO control (lower = more inhibition)": "7.75%"}
{"smiles": "Oc1ccc(-c2ccc(-c3cc(Nc4cccc(CNC5CC5)c4)n[nH]3)cc2)c(O)c1", "parasite growth remaining, % of DMSO control (lower = more inhibition)": "13.4%"}
{"smiles": "C[C@H](NC(=O)[C@@H](O)c1cc(F)cc(F)c1)C(=O)N[C@@H]1C(=O)N(C)c2ccccc2-c2ccccc21", "parasite growth remaining, % of DMSO control (lower = more inhibition)": "12.1%"}
{"smiles": "C=CC[C@@H]1C=C(C)C[C@H](C)C[C@H](OC)[C@H]2O[C@@](O)(C(=O)C(=O)N3CCCC[C@H]3C(=O)O[C@H](C(C)=C[C@@H]3CC[C@H](O)[C@H](OC)C3)[C@@H](C)[C@@H](O)CC1=O)[C@@H](C)C[C@@H]2OC", "parasite growth remaining, % of DMSO control (lower = more inhibition)": "8.99%"}
